# Screening data deposited in PubChem by Broad Institute.
# This is a sample that favours compounds with a hit; in the whole collection about 6.8% have one here.
# T cruzi growth-1: blocks T. cruzi growth in NIH3T3 culture | inhibition, % at 8.34 µM | T. cruzi beta-gal in NIH3T3, GalScreen luminescence, 90 h | AID 624255 | actives 5.9% (n = 77,000);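 active means mean inhibition above about 93%, with at least 55% of replicates each passing it, limit read from the data, passing the limit was not always enough; inconclusive means only one of those two conditions holds; inactive means neither condition holds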
# C diff growth: blocks growth of Clostridium difficile. growth activity, negative = inhibition, % at 16 µg/mL (by protocol). Clostridium difficile clinical isolate growth, OD600, 24 h; active compounds read low. actives 0.25% (n = 86,000);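 active means mean growth activity at or below -80% and every replicate also at or below -80%; inconclusive means mean at or below -80% but some replicate above -80%; inactive means mean growth activity above -80%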;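 further: 0% = DMSO wells and -100% = levofloxacin 16 µg/mL wells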
# Pf Dd2 inh: inhibitors of Plasmodium falciparum Dd2 growth; P. falciparum Dd2 growth, SYBR Green, 72 h; active compounds read low; activity change, % at 10 µM; actives 2.3% (n = 94,000); in the data active means activity change below about -80%; inconclusive means no clear call, values can overlap the other calls
# T cruzi growth-2: inhibitors of T. cruzi proliferation. shares compounds with T cruzi growth-1. AID 651739. T. cruzi beta-gal in NIH3T3, GalScreen luminescence, 90 h. inhibition, % at 8.35 µM. actives 72% (n = 5,600);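 active means mean replicate inhibition above about 95% and at least 55% of replicates individually reaching it, limit read from the data; inconclusive means only one of the two criteria is met; inactive means neither criterion is met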
# T cruzi growth-3: Trypanosoma cruzi proliferation inhibition; actives 21% (n = 5,600); AID 651740; T. cruzi beta-gal in NIH3T3, GalScreen luminescence, 90 h; shares compounds with T cruzi growth-1; inhibition, % at 2.09 µM;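 active means mean inhibition above about 95%, with at least 55% of replicates also reaching it, limit read from the data; inconclusive means meets just one of the two conditions; inactive means meets neither condition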;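 further: plate controls were neutral control median for no effect and positive control median for full effect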
# NIH3T3 tox: NIH/3T3 (mouse) viability loss; shares compounds with T cruzi growth-1; AID 651742; NIH/3T3 viability, CellTiter-Glo ATP luminescence, 90 h; cytotoxicity (signal decrease), % at 8.35 µM; actives 14% (n = 5,600);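 active means mean signal decrease across replicates above about 35% based on untreated-well scatter, with enough replicates individually passing, limit read from the data; inconclusive means no rule stated though some were filed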;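 further: 0% = median of neutral control wells and 100% = median of positive control wells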
# 3T3 cytotox 2: kills mouse NIH/3T3 fibroblasts | shares compounds with T cruzi growth-1 | inhibition, % at 24.9 µM | actives 56% (n = 5,600) | NIH/3T3 viability, CellTiter-Glo ATP luminescence, 90 h;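 active means mean loss of cell viability signal at or above a set limit, and enough replicates individually reaching it; inconclusive means meets only the mean limit or only the replicate share; inactive means meets neither condition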;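 further: 0% = median of neutral control wells and 100% = median of positive control wells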
# An asterisk follows results filed as active; ? = inconclusive; · = no result given.
SMILES,T cruzi growth-1,C diff growth,Pf Dd2 inh,T cruzi growth-2,T cruzi growth-3,NIH3T3 tox,3T3 cytotox 2
C[C@H](CO)N1C[C@H](C)[C@@H](CN(C)S(=O)(=O)c2ccccc2)Oc2c(NC(=O)Nc3cccc4ccccc34)cccc2C1=O,36.2,-7.8,-35.8,·,·,·,·
N#C[C@H]1[C@@H](c2ccc(-c3ccccc3)cc2)[C@@H](CO)N1C(=O)Cc1ccccc1,49.4,5.2,13.8,·,·,·,·
C[C@H](CO)N1C[C@H](C)[C@@H](CN(C)Cc2cccc(C(F)(F)F)c2)OCc2ccccc2-c2c(n(C)c3ccccc23)C1=O,·,21.9,?,·,·,·,·
Cc1noc(C)c1S(=O)(=O)Nc1ccc2c(c1)CC(=O)N([C@@H](C)CO)C[C@H](C)[C@H](CN(C)C)O2,12.5,3.3,24.1,·,·,·,·
C[C@H]1CN([C@@H](C)CO)C(=O)Cc2cc(NC(=O)Nc3ccc(F)cc3)ccc2O[C@H]1CN(C)CC1CC1,8.0,-0.2,-12.0,·,·,·,·
C[C@@H]1CCCCO[C@H](CN(C)S(=O)(=O)c2cccs2)[C@H](C)CN([C@@H](C)CO)C(=O)c2cc(NC(=O)Nc3ccc(F)cc3)ccc2O1,59.2,-3.2,-53.1,·,·,·,·
Cc1ccc(-c2ccc3c(c2)O[C@H](CN(C)Cc2ccccn2)[C@@H](C)CN([C@@H](C)CO)S3(=O)=O)cc1,116.5*,-0.3,-54.7,102.8*,68.1,83.4*,104.1*
C[C@@H]1CN([C@@H](C)CO)C(=O)c2cc(NS(=O)(=O)c3cccs3)ccc2O[C@@H](C)CCCCO[C@@H]1CN(C)CC1CCCCC1,68.4,8.9,-19.2,·,·,·,·
CC1C=NC(S(=O)(=O)N2CC[C@H]3[C@@H](CO)N(C)c4ccc(-c5ccccc5F)cc4[C@H]32)=N1 (stereo partly drawn),88.4,-3.8,-3.8,·,·,·,·
CC(=O)Oc1ccccc1C(=O)OCO/N=[N+](\[O-])N1CCCC1,·,-4.3,·,·,·,·,·
C[C@H]1CCCCO[C@@H](CN(C)S(=O)(=O)c2cccs2)[C@@H](C)CN([C@@H](C)CO)C(=O)c2cc(NC(=O)Nc3ccc4c(c3)OCO4)ccc2O1,111.2*,-0.3,-64.3,110.7*,47.6,13.9,10.5
C[C@H](CO)N1C[C@H](C)[C@@H](CN(C)C(=O)Nc2ccc(-c3ccccc3)cc2)OCc2ccccc2-c2ccccc2C1=O,·,82.1,-40.1,·,·,·,·
Cc1ccc(S(=O)(=O)Nc2ccc3c(c2)C(=O)N([C@@H](C)CO)C[C@H](C)[C@@H](CN(C)Cc2ccccc2)OCCCC[C@@H](C)O3)cc1,73.3,6.4,-71.1,·,·,·,·
Cc1ccc(S(=O)(=O)N2C[C@@H](O)COC[C@H]3O[C@@H](CC(=O)N[C@H]4CCN(Cc5ccccc5)C4)CC[C@@H]32)cc1,98.9*,·,-32.4,106.0*,80.9,11.0,14.1
CO[C@@H]1CN(C)C(=O)c2cc(NC(=O)C3CCOCC3)ccc2OC[C@@H](C)N(CC2CC2)C[C@@H]1C,98.9*,·,-36.3,46.4,10.2,-14.1,6.0
C[C@@H]1CCCCO[C@@H](CN(C)S(=O)(=O)c2cccs2)[C@H](C)CN([C@H](C)CO)C(=O)c2cc(NC(=O)Nc3ccc(C(F)(F)F)cc3)ccc2O1,88.3,2.1,-68.9,·,·,·,·
CC(C)CC#Cc1ccc2c(c1)O[C@H](CN(C)Cc1ccc3c(c1)OCO3)[C@H](C)CN([C@H](C)CO)S2(=O)=O,89.2,19.7,-32.7,·,·,·,·
C[C@@H]1CN([C@@H](C)CO)S(=O)(=O)c2ccc(C#CC3CCCC3)cc2O[C@H]1CN(C)C(=O)Cc1ccncc1,112.8*,-14.7,-86.1*,99.2*,47.3,21.3,71.6*
O=C(c1cccc(F)c1)N1CCCCN2[C@@H](CO)[C@H](c3ccc(-c4ccccc4)cc3)[C@@H]2C1,102.7*,25.5,-10.9,104.6*,53.1,23.8,91.1*
C[C@H](CO)N1C[C@H](C)[C@H](CN(C)C(=O)Nc2ccc(C(F)(F)F)cc2)Oc2c(NS(=O)(=O)c3cccs3)cccc2C1=O,-5.0,·,-12.8,·,·,·,·
COc1ccc(S(=O)(=O)Nc2ccc3c(c2)CC(=O)N([C@@H](C)CO)C[C@H](C)[C@@H](CN(C)C(=O)Nc2ccc(F)cc2)O3)cc1,4.4,-8.5,7.3,·,·,·,·
C[C@@H]1CN([C@@H](C)CO)C(=O)c2cc(C#Cc3ccncc3)cnc2O[C@H]1CN(C)C(=O)CN(C)C,15.4,11.7,17.4,·,·,·,·
CO[C@H]1CN(C)C(=O)c2ccc(NC(C)=O)cc2OC[C@@H](C)N(C(=O)C2CCCCC2)C[C@@H]1C,-4.9,·,·,·,·,·,·
COc1ccc2c3c([nH]c2c1)[C@@H](CO)N(C(=O)C1CCCCC1)CC31CN(Cc2nccs2)C1,·,0.1,-46.5,·,·,·,·
COc1ccc(S(=O)(=O)N[C@H]2C=C[C@H](CC(=O)NCc3ccccc3F)O[C@H]2CO)cc1,88.8,2.4,-11.6,·,·,·,·
SMILES,T cruzi growth-1,C diff growth,Pf Dd2 inh,T cruzi growth-2,T cruzi growth-3,NIH3T3 tox,3T3 cytotox 2
CCCC#Cc1ccc2c(c1)O[C@@H](CN(C)S(=O)(=O)c1cccc(F)c1)[C@H](C)CN([C@@H](C)CO)S2(=O)=O,124.3*,17.4,-32.2,105.6*,107.5*,33.2,67.3*
CCCNC(=O)N1C[C@@H](C)[C@H](OC)CN(C)C(=O)c2cc(NC(=O)C3CCC3)ccc2OC[C@@H]1C,59.0,·,·,·,·,·,·
CN(C)C(=O)c1ccc(-c2ccc3c(c2)[C@@H]2[C@@H](CCN2C(=O)c2ccccc2F)[C@H](CO)N3)cc1,43.0,15.2,-4.0,·,·,·,·
CO[C@H]1CN(C)C(=O)c2ccc(NC(=O)C3CCC3)cc2OC[C@@H](C)N(CC2CCCCC2)C[C@@H]1C,?,·,-65.7,107.0*,23.5,-12.3,103.3*
C/C=C/c1ccc([C@H]2[C@H](CO)N3CCCCN(S(=O)(=O)c4ccc(F)cc4)C[C@@H]23)cc1,111.5*,37.9,0.6,108.2*,56.9,22.1,101.8*
C[C@H]1CN([C@@H](C)CO)C(=O)c2cc(-c3ccc(C#N)cc3)cnc2O[C@@H]1CN(C)Cc1cccnc1,-23.7,-2.0,7.0,·,·,·,·
C[C@H](CO)N1C[C@H](C)[C@H](CN(C)CC2CC2)Oc2c(NS(=O)(=O)c3ccccc3)cccc2C1=O,27.9,2.2,5.2,·,·,·,·
Cc1noc(C)c1S(=O)(=O)N(C)C[C@@H]1OCCCC[C@@H](C)Oc2ccc(NC(=O)Nc3ccccc3)cc2C(=O)N([C@@H](C)CO)C[C@@H]1C,·,22.2,-42.5,·,·,·,·
CO[C@@H]1CN(C)C(=O)c2ccc(NC(=O)C3CC3)cc2OC[C@H](C)N(Cc2cncnc2)C[C@@H]1C,23.8,·,·,·,·,·,·
COc1ccc(S(=O)(=O)N(C)C[C@H]2Oc3c(NC(=O)Nc4ccccc4)cccc3C(=O)N([C@@H](C)CO)C[C@@H]2C)cc1,13.7,·,4.6,·,·,·,·
C[C@@H]1CN([C@@H](C)CO)C(=O)c2cc(C#Cc3ccccn3)cnc2O[C@H]1CN(C)Cc1ccncc1,?,-4.3,22.3,108.0*,56.1,16.9,17.3
CC(=O)N(C[C@@H]1N[C@@H](CO)[C@H]1c1ccc(-c2ccccc2)cc1)C(C)C,12.7,-0.2,3.8,·,·,·,·
COc1cccc(S(=O)(=O)N2CCCCN3[C@H](CO)[C@H](c4ccc(C#CC5CC5)cc4)[C@@H]3C2)c1,104.6,12.0,28.6,·,·,·,·
C[C@H](CO)N1C[C@H](C)[C@@H](CN(C)CC2CCCC2)Oc2ncc(C#CCc3ccccc3)cc2C1=O,96.9*,8.6,-87.2*,101.5*,105.9*,?,104.2*
